Experimental findings from paper PMC7826789 (International Journal of Molecular Sciences, 2021) are described below.

Among the test systems are PRKG1; PRKG2; PRKX; RAF1; RET(M918T); RET(V804L).
Conditions in all cases: Compound Concentration (nM):1000
The test system of the next assay is T1, PRKR.
T1 construct: gene EIF2AK2

The test system of another assay is T2, PRP4.
T2 construct: gene PRPF4B

The test system of the next assay is T3, PYK2.
T3 construct: gene PTK2B

Another assay relates to T4, QSK.
T4 construct: gene KIAA0999
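Note: KINOMEscan scanMAX binding as percent activity remaining versus control; lower means stronger binding.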

For `COC(=O)Nc1nc2ccc(Oc3ccc(NC(=O)Nc4cc(C(F)(F)F)ccc4F)cc3)cc2s1.Cl` [GW693917A], the “Percent Control” value with PRKG1 is 100%; in the assay with PRKG2, 91%; in the assay with PRKR, 85%; with PRKX, 100%; in the assay with PRP4, 100%; with PYK2, 94%. Also, the “Percent Control” value is 88% in the assay on QSK, 17% in the assay on RAF1, 0.8% in the assay with RET(M918T) and 1% with RET(V804L).

Turning to `CCS(=O)(=O)c1ccc(OC)c(Nc2ncc(-c3cccc(OC)c3)o2)c1` [GW580509X], the “Percent Control” value in the assay with PRKG1 is 100%; in the assay on PRKG2, 100%; with PRKR, 85%; in the assay with PRKX, 100%; with PRP4, 82%; in the assay on PYK2 it was 100%. Moreover, the “Percent Control” value in the assay with QSK came out at 100%; in the assay on RAF1 it was 100%; in the assay with RET(M918T) it was 50%; in the assay with RET(V804L), 78%.

As for `CCS(=O)(=O)c1ccc(OC)c(Nc2ncc(-c3cccc(F)c3)o2)c1` [GW621970X], the “Percent Control” value in the assay with PRKG1 was 100%; with PRKG2 it was 100%; with PRKR, 76%; in the assay on PRKX it was 100%; in the assay on PRP4, 100%; in the assay with PYK2, 100%. For the same compound, the “Percent Control” value came to 99% in the assay on QSK, 100% in the assay with RAF1, 52% with RET(M918T) and 84% in the assay on RET(V804L).

Consider `COc1ccc2c(-c3ccnc(Nc4cccc(OC(F)(F)F)c4)n3)cnn2n1` [GW810372X], for which the “Percent Control” value with PRKG1 was 82%; in the assay on PRKG2 it was 97%; with PRKR it was 75%; with PRKX it was 100%; in the assay with PRP4 it was 100%; in the assay with PYK2, 96%. In addition, the “Percent Control” value amounted to 95% in the assay with QSK, 100% with RAF1, 100% with RET(M918T) and 100% with RET(V804L).

As for `COc1cc(C=NNc2ncnc3c2cnn3-c2ccccc2)ccc1O` [GW513184X], the “Percent Control” value in the assay with PRKG1 was 100%; in the assay on PRKG2, 100%; with PRKR, 76%; in the assay with PRKX, 100%; in the assay on PRP4 it was 100%; with PYK2, 100%. The “Percent Control” value is recorded as 100% with QSK, 100% in the assay on RAF1, 18% in the assay on RET(M918T) and 90% in the assay with RET(V804L).

Take `Cc1cc(O)cc(C)c1/C=C/c1cncc(C(N)=O)c1` [GW435821X]: the “Percent Control” value in the assay with PRKG1 is 100%; in the assay with PRKG2, 100%; with PRKR it was 94%; with PRKX, 100%; in the assay on PRP4 it was 100%; with PYK2, 100%. Besides, the “Percent Control” value is 86% in the assay on QSK, 58% in the assay with RAF1, 100% with RET(M918T) and 100% in the assay with RET(V804L).

Consider `C/C(Nc1ccc(S(N)(=O)=O)cc1)=C1/C(=O)Nc2ccccc21` [GW335962X], for which the “Percent Control” value with PRKG1 is 90%; in the assay with PRKG2, 94%; with PRKR, 63%; with PRKX, 87%; in the assay with PRP4, 100%; in the assay on PYK2 it was 99%. The “Percent Control” value with QSK came to 97%; in the assay with RAF1, 83%; with RET(M918T), 92%; in the assay with RET(V804L) it was 98%.

With `CC(C)COC(=O)c1ccc2c(c1)/C(=C/Nc1ccc(S(N)(=O)=O)cc1)C(=O)N2` [GW416981X], the “Percent Control” value with PRKG1 was 100%; in the assay with PRKG2, 54%; with PRKR, 65%; with PRKX it was 100%; in the assay on PRP4 it was 96%; with PYK2 it was 100%. Also, the “Percent Control” value stood at 95% in the assay on QSK, 100% with RAF1, 83% with RET(M918T) and 43% in the assay with RET(V804L).

With `C[C@@H](Oc1cc(-n2cnc3ccc(OC4CCN(C)CC4)cc32)sc1C(N)=O)c1ccccc1Cl` [GSK579289A], the “Percent Control” value was 100% in the assay on PRKG1; 65% in the assay on PRKG2; 80% in the assay on PRKR; 74% in the assay on PRKX; 100% with PRP4; 86% with PYK2. In addition, the “Percent Control” value in the assay with QSK was determined as 85%; with RAF1, 100%; with RET(M918T), 99%; in the assay with RET(V804L), 100%.

Take `COc1cc(C)c(N(C)C(=O)CN(C)C)cc1Nc1nc(Nc2cccc(F)c2C(N)=O)c2cc[nH]c2n1` [GSK2219385]: the “Percent Control” value in the assay with PRKG1 was 92%; in the assay on PRKG2 it was 82%; with PRKR it was 100%; in the assay with PRKX, 95%; in the assay on PRP4, 100%; in the assay on PYK2, 81%. The “Percent Control” value in the assay on QSK, in the assay on RAF1, in the assay on RET(M918T) and with RET(V804L) was 100% in each case.

In the case of `Cl.O=C(Nc1ccc(Oc2ccc3[nH]c(NC(=O)c4ccco4)nc3c2)cc1)Nc1cc(C(F)(F)F)ccc1F` [GW683134A], the “Percent Control” value in the assay with PRKG1 is 96%; in the assay on PRKG2 it was 88%; in the assay on PRKR, 68%; in the assay with PRKX, 100%; in the assay with PRP4 it was 100%; with PYK2 it was 93%. Also, the “Percent Control” value is given as 100% with QSK, 9.5% in the assay with RAF1, 0.7% in the assay on RET(M918T) and 0.4% in the assay on RET(V804L).

With `Cl.c1ccc(Cc2nc3ccc(Nc4ncnc5ccccc45)cc3[nH]2)cc1` [GR269666A], the “Percent Control” value was 100% in the assay with PRKG1; 100% in the assay with PRKG2; 84% in the assay with PRKR; 100% in the assay on PRKX; 100% with PRP4; 100% in the assay with PYK2. The “Percent Control” value with QSK, with RAF1, in the assay with RET(M918T) and in the assay on RET(V804L) was 100% throughout.

Consider `NS(=O)(=O)c1ccc(N/N=C2\C(=O)Nc3ccc(-c4cnco4)cc32)cc1` [GW276655], for which the “Percent Control” value is 68% with PRKG1; 57% in the assay on PRKG2; 54% with PRKR; 100% in the assay with PRKX; 100% in the assay with PRP4; 79% with PYK2. Moreover, the “Percent Control” value with QSK is 100%; with RAF1, 100%; in the assay with RET(M918T) it was 59%; with RET(V804L), 60%.

With `NS(=O)(=O)c1ccc(N/N=C2\C(=O)Nc3ccc(C(=O)NCc4ccncc4)cc32)cc1` [GW300657X], the “Percent Control” value with PRKG1 was 100%; in the assay on PRKG2, 94%; with PRKR, 65%; with PRKX, 94%; in the assay with PRP4, 81%; in the assay with PYK2 it was 58%. Also, the “Percent Control” value with QSK is recorded as 100%; in the assay on RAF1, 100%; in the assay with RET(M918T), 80%; in the assay on RET(V804L), 74%.

As to `CC1=C(C(=O)Nc2ccc3[nH]ncc3c2)C(c2ccc(Cl)c(Cl)c2)CC(=O)N1` (centres unmarked) [GSK299115A], the “Percent Control” value is 45% in the assay with PRKG1; 67% with PRKG2; 79% in the assay with PRKR; 25% in the assay with PRKX; 74% with PRP4; 79% with PYK2. Moreover, the “Percent Control” value with QSK was 92%; in the assay on RAF1 it was 100%; with RET(M918T) it was 74%; in the assay on RET(V804L), 75%.

For `COc1ccc2[nH]c3c4[nH]c5ccc(OC)cc5c4c4c(c3c2c1)C(=O)NC4=O` [GW296115X], the “Percent Control” value in the assay on PRKG1 is 74%; in the assay with PRKG2 it was 0.9%; with PRKR, 100%; with PRKX it was 23%; with PRP4 it was 97%; with PYK2, 68%. For the same compound, the “Percent Control” value worked out at 56% in the assay on QSK, 100% in the assay on RAF1, 21% in the assay with RET(M918T) and 4.2% in the assay with RET(V804L).

Turning to `O=C1Nc2ccc(C(=O)c3ccco3)cc2C1=Cc1cc(Cl)c(O)c(Cl)c1` [GW406108X], the “Percent Control” value in the assay on PRKG1 is 100%; with PRKG2 it was 100%; in the assay on PRKR, 62%; in the assay on PRKX, 100%; with PRP4, 71%; with PYK2 it was 100%. For the same compound, the “Percent Control” value is reported as 100% with QSK, 13% in the assay on RAF1, 56% in the assay with RET(M918T) and 29% in the assay on RET(V804L).

For the compound `COc1cc2ncn(-c3cc(O[C@H](C)c4ccccc4Cl)c(C(N)=O)s3)c2cc1OC` [GSK237701A], the “Percent Control” value is 100% in the assay with PRKG1; 92% in the assay on PRKG2; 82% in the assay with PRKR; 97% with PRKX; 61% in the assay with PRP4; 62% in the assay with PYK2. Also, the “Percent Control” value in the assay with QSK came to 97%; with RAF1, 73%; in the assay with RET(M918T), 51%; in the assay with RET(V804L), 56%.

As to `COc1cccc(-n2ncc3c(N/N=C/c4ccncc4)ncnc32)c1` [GW784752X], the “Percent Control” value in the assay with PRKG1 was 93%; in the assay on PRKG2, 100%; with PRKR it was 80%; with PRKX, 38%; in the assay on PRP4, 84%; with PYK2, 95%. For the same compound, the “Percent Control” value in the assay with QSK is given as 100%; with RAF1, 58%; with RET(M918T) it was 93%; in the assay with RET(V804L), 100%.

For the compound `CN(C)CCNC(=O)Nc1ccc(N(C)c2ccnc(Nc3ccc(CS(C)(=O)=O)cc3)n2)cc1.Cl` [GW830900A], the “Percent Control” value is 100% in the assay on PRKG1; 95% with PRKG2; 100% in the assay with PRKR; 90% with PRKX; 100% in the assay on PRP4; 57% in the assay on PYK2. Further, the “Percent Control” value in the assay with QSK was 87%; with RAF1, 100%; with RET(M918T) it was 79%; with RET(V804L), 88%.
